# D1 allo mod – D1 CRE-luciferase signal change, two-sided – cell-based, HEK293 D1, dopamine EC30, D1 allosteric modulator project, primary screen; D(1A) dopamine receptor (Homo sapiens), P21728; actives 5.9% (n = 58,000); B-score at 10 µM; dopamine EC30 potentiation; actives deviate in either direction; AID 641, 2007;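 active = luminescence count or its row- and column-corrected plate score outside the 99.7% band of the plate's sample wells, on either side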
# FAK blocker – FAK kinase inhibitors, primary screen, biochemical | biochemical FAK kinase activity assay | inhibition, %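 (tested at 7 µM)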 | actives 0.84% (n = 97,000); in the data active = inhibition above about 19%;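 note: 0% = DMSO and 100% = reference compound high control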
# DAT uptake mod – changed hDAT dopamine uptake under cocaine IC80, either direction, primary screen, cocaine antagonist project, cell-based, LLC-PK1 hDAT, [14C]-dopamine uptake, MLSMR. B-score at 10 µM. LLC-PK1 hDAT cells, [14C]-dopamine uptake with cocaine IC80; actives deviate in either direction. actives 1.3% (n = 110,000);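 active = Z score or B-score, a plate-position-corrected score, falls beyond the plate's 99.7% confidence bounds, in either direction; inactive = both scores lie inside the 99.7% bounds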;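 note: scored against the spread of the other compound wells on the same plate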
# CD11b adhes enh – enhancers of CD11b/CD18 adhesion to fibrinogen, primary screen, K562 cells, luminescence. actives 0.07% (n = 93,000). activation, % at 10 µM. AID 1499, 2009. ATPlite luminescence. Integrin beta-2 (Homo sapiens) + Integrin alpha-M (Homo sapiens), P05107+P11215;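 active = 10 µM primary screen giving 50% or more activity, confirmed by 40% or more on retest at that dose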
# PTK2B oligo ant – antagonists of Pyk2 self-association, primary screen, Q293 cells, FERM NanoBiT luminescence, HTS | AID 1347419, 2020 | Protein-tyrosine kinase 2-beta (Homo sapiens), Q14289 | actives 0.83% (n = 99,000) | hits give low values | z-score (the deposit names both 25 µM and 10 µM);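 active = Z-score of -3 or lower, scaled per plate to the spread of control and sample wells; inactive = z-score above -3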;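 note: negative z-score means lost luminescence so less FERM oligomerization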
# Mac1 fbg inh – inhibitors of CD11b/CD18 adhesion to fibrinogen, primary screen, K562 cells, luminescence; Integrin beta-2 (Homo sapiens) + Integrin alpha-M (Homo sapiens), P05107+P11215; ATPlite luminescence; Mn2+ added to activate the integrin; inhibition, % at 10 µM; actives 0.54% (n = 93,000);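 active = primary inhibition of 50% or more at 10 µM, then 40% or more on retest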
# D1 mod confirm – D1 receptor positive allosteric modulators, retest, confirmation, cell-based, HEK293 D1, CRE-luciferase, duplicate; shares compounds with D1 allo mod; dopamine EC30 potentiation; hits give high values; luminescence at 10 µM; actives 88% (n = 2,200);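 active = luminescence in either of two replicates above the same-plate mean plus 3 SD of the low-dose dopamine control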
# D1 ag no DA – D1 receptor agonism without dopamine, confirmation, mechanism study for D1 allosteric modulator project, cell-based, HEK293 D1, CRE-luciferase, secondary assay 1; shares compounds with D1 allo mod; luminescence, no dopamine; hits give high values; luminescence at 10 µM; actives 0.8% (n = 1,900); in the data active = luminescence above about 3900
# Isoprot counter – counter-screen for D1 modulators: isoproterenol response in HEK293 cells; shares compounds with D1 allo mod; HEK293 D1 CRE-luciferase, isoproterenol EC30 counter-screen; actives 63% (n = 2,200); calls only at 10 µM;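 active = luminescence in either replicate above plate mean of wells with a partly effective reference agonist dose plus 3 SD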;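 note: isoproterenol raises cAMP through native beta-adrenoceptor Gs so signal bypasses D1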
# Numbers without * were called inactive; i = inactive; . = no result shown; + = active, no number. The entries come from a sample that favours hits as a whole.
SMILES,D1 allo mod,FAK blocker,DAT uptake mod,CD11b adhes enh,PTK2B oligo ant,Mac1 fbg inh,D1 mod confirm,D1 ag no DA,Isoprot counter
COC(=O)Cc1ccc(NC(=O)c2ccc(C)c(C)c2)cc1,.,1.5,0.0506,-6.8,0.75,11.1,.,.,.
CC1(C)CC(=O)C2=C(C1)OC(N)=C(C#N)C2C#Cc1ccccc1 (configuration not stated),1.18,1.4,0.451,-8.3,-0.18,57.5,.,.,.
CO/N=C(/CNC(=O)c1ccc(F)cc1)c1ccc(Cl)cc1,.,3.9,.,.,-0.91,.,.,.,.
CN(Cc1ccccc1)c1nc2c(c(=O)[nH]c(=O)n2C)n1Cc1ccccc1,23.1*,0.7,0.024,6.2,-0.77,-9.9,19372*,1600,+
COC(=O)c1ccsc1NC(=O)C1=COCCO1,9.06*,3.7,0.812,0.4,.,-13.0,17084*,1496,+
COC(=O)c1cc(Br)c(=O)n(Cc2ccc3c(c2)OCO3)c1,1.53,4.5,-1.38,-5.4,0.21,-0.5,.,.,.
O=C(Nc1cccc(Cl)c1)Nc1cccc(Cl)c1,.,1.2,-0.177,.,-0.21,.,.,.,.
CCCSc1nc(C)cc(C)c1C(N)=O,.,-1.7,-0.219,-4.6,0.52,-10.3,.,.,.
CN1CCN(c2ccc([N+](=O)[O-])c(-n3nc(-c4ccccc4)c4ccccc4c3=O)c2)CC1,.,3.1,0.301,-3.2,-1.55,11.3,.,.,.
CCOC(=O)c1c(NC(C)=O)sc2c(O)cccc12,1.81,.,-0.117,0.0,0.22,-3.5,.,.,.
COc1ccc(-c2noc(CCC(=O)Nc3cccnc3)n2)cc1OC,4.65*,-0.9,0.239,6.2,0.27,-8.9,17976*,1752,i
CCOC(=O)C1CCN(S(=O)(=O)c2cc(Br)cc3c2N(C(C)=O)C(C)C3)CC1 (configuration not stated),4.58*,.,0.518,.,-0.12,.,8392*,1388,+
CCn1cc(C(=O)OCC(=O)NCc2ccc3c(c2)OCO3)c(=O)c2ccc(C)nc21,2.72*,1.1,1.38,-3.9,0.98,-22.0,8368*,1576,+
CCC(C(=O)NCc1ccco1)N(C(=O)CNS(=O)(=O)c1ccccc1)c1ccc(OC)cc1 (configuration not stated),.,1.1,1.51,0.8,-0.08,10.9,.,.,.
CCn1cc(C(=O)OCC(=O)OC2CC(C)CCC2C(C)C)c(=O)c2ccc(C)nc21 (configuration not stated),6.39*,7.6,0.135,3.8,-0.89,-3.6,9780*,1408,i
Cc1cccc(N(C(=O)Nc2ccccc2)C2=NCC(C)S2)c1 (configuration not stated),5.09*,1.8,0.572,1.5,.,10.4,6412*,.,+
COc1cc2c(cc1OC)C1=C(C#N)COCN1CC2,14.9*,-0.1,-0.696,4.5,-0.21,0.1,9624*,1768,+
Cc1noc(C)c1CSc1nnc2scc(-c3ccc(Cl)cc3)n12,7.78*,3.8,-0.0542,0.7,-0.88,0.8,18508*,1640,+
CC1(C)C(=O)NCCN1C(=O)CCC(=O)O,.,0.6,-0.155,.,0.31,.,.,.,.
CCn1cc(C(=O)OCc2ccc(F)cc2)c(=O)c2ccc(C)nc21,9.86*,3.4,2.35,.,-0.28,.,10188*,1412,+

# Screens: PubChem, several laboratories
